The results in this text go back to PubChem BioAssay (Tox21).

Assay [1] is described as follows: qHTS assay to identify small molecule agonists of the sonic hedgehog signaling (Shh) pathway (AID 1259368).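 Also: NIH/3T3-derived 3T3Gli1-Luc cells carrying a stable Gli1-driven firefly luciferase reporter; series mostly up to about 92 µM; nearly all actives have a fitted effect of over 15% in size.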 The essentials: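 Stable NIH/3T3 Gli1-Luc reporter clone; 24 hr cpd exposure after a 4 hr settling period; luminescence endpoint.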
Assay [2] can be described thus: qHTS assay to identify small molecule antagonists of the sonic hedgehog signaling (Shh) pathway (AID 1259369). Also: nearly all actives have a fitted effect of over 45% in size. Summed up:
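Gli1 transcriptional reporter (firefly Luc) in NIH/3T3 background, conditioned-medium activated. 24hr exposure, luminescence endpoint.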
For orientation: In qHTS, concentration-response curves come from the screen itself.

Assay [3] concerns the target Estrogen receptor beta (Homo sapiens) (UniProt Q92731). The experiment in a line: qHTS assay to identify small molecule agonists of the estrogen receptor beta (ER-beta) signaling pathway (AID 1259377; active = well fitted activation curve with a large enough effect in the signal ratio in the repeat runs, not every such curve was filed as active; the % refers to the signal ratio). The essentials:
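ER-beta-UAS-bla HEK293T (GripTite) cells carrying a UAS-driven beta-lactamase reporter, in medium with 2% charcoal-stripped FBS, were exposed to compounds for 16 hr at 37C; LiveBLAzer B/G FRET substrate was then added and fluorescence read after 2 hours at room temperature.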

Assay [4] is described as follows: qHTS assay to identify small molecule agonists of the androgen receptor (AR) signaling pathway in the presence of an antagonist - cell viability counter screen (AID 1259379; active = well fitted curve in the direction sought with a large enough effect in the repeat runs; an effect the other way counts as inactive or inconclusive;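 also: MDA-kb2 human breast cancer cells carrying an MMTV luciferase reporter; series mostly up to about 92 µM; nearly all actives have a fitted effect of over 25% in size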). The essentials:
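Counter screen for cell viability run in parallel with the AR agonist-mode luciferase assay. MDA-kb2 cells were co-treated with nilutamide (3.0uM final) and compounds, then incubated 16 hr at 37C, and CellTiter-Fluor fluorescence was measured.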

A short description of assay [5]: qHTS assay to identify small molecule agonists of the estrogen receptor beta (ER-beta) signaling pathway - cell viability counter screen (AID 1259380; active = well fitted curve in the direction sought with a large enough effect in the repeat runs; an effect the other way counts as inactive or inconclusive; also: nearly all actives have a fitted effect of over 30% in size). The essentials:
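In this qHTS counter screen, HEK293T cells carrying an ER-beta/UAS beta-lactamase reporter, grown in 2% charcoal-stripped FBS, received compound for 16 hr; ATP-based CellTiter-Glo luminescence was then read after 30 min at room temperature.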

Assay [6] can be described thus: qHTS assay to identify small molecule antagonists of the estrogen receptor beta (ER-beta) signaling pathway - cell viability counter screen (AID 1259382; active = well fitted curve in the direction sought with a large enough effect in the repeat runs; an effect the other way counts as inactive or inconclusive; also: series mostly up to about 92 µM; nearly all actives have a fitted effect of over 55% in size). The essentials:
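HEK293T ER-beta-UAS-bla, 2% charcoal-stripped FBS; compounds + 1nM E2 16 hr 37C; CellTiter-Glo luminescence, 30 min RT.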

The target of assay [7] is Estrogen receptor (Homo sapiens) (UniProt P03372). The experiment in a line: qHTS assay to identify small molecule agonists of the estrogen receptor alpha (ER-alpha) signaling pathway in the presence of an antagonist (AID 1259383). Also: top concentration of the series differs between compounds; nearly all actives have a fitted effect of over 15% in size. Summed up: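 ER-alpha agonism measured under antagonist challenge: 10.0nM ICI-182,780 (final) plus compound, 15 concentrations, 22hr, VM7Luc4E2 ERE-luciferase cells. Read by luminescence.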

A short description of assay [8]: qHTS assay to identify small molecule agonists or antagonists of the thyroid stimulating hormone receptor (TSHR) signaling pathway - wild type cell line counter screen (AID 1259384). Summed up: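 Wild-type HEK293 cells were plated 18 h at 37 C/5% CO2, pin-dosed with compound plus Ro20-1724 medium, held 30 min at room temperature, then given cAMP-d2 and anti-cAMP-cryptate; fluorescence was read after 1 h. Fifteen concentrations, triplicate.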

Assay [9] has as its target Thyrotropin receptor (Homo sapiens) (UniProt P16473). Nature of the assay: qHTS assay to identify small molecule antagonists of the thyroid stimulating hormone receptor (TSHR) signaling pathway (AID 1259385). Also: nearly all actives have a fitted effect of over 20% in size. Summed up: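 TSHR-HEK293 cells were plated and held 18 h at 37C/5% CO2, then given compound plus Ro20-1724 and stimulated with TSH at 1.5 ng/mL final. After 30 min at room temperature, cAMP was detected with cAMP-d2/anti-cAMP-cryptate (1 h) by fluorescence.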

Assay [10] is described as follows: qHTS assay to identify small molecule agonists of the estrogen receptor alpha (ER-alpha) signaling pathway in the presence of an antagonist - cell viability counter screen (AID 1259386; active = well fitted curve in the direction sought with a large enough effect in the repeat runs; an effect the other way counts as inactive or inconclusive;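 also: series mostly up to about 92 µM; cells exposed to compounds for 22 h at 37 °C before the viability read; nearly all actives have a fitted effect of over 30% in size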). The essentials: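 Steps: 5-day stripped-FBS culture; seed and incubate 24hr; add ICI-182,780 (10.0nM final); pin 15-point compound titration; incubate 22hr at 37C; add CellTiter-Fluor at 21hr; read fluorescence.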

Assay [11] has as its target Progesterone receptor (Homo sapiens) (UniProt P06401). Nature of the assay: qHTS assay to identify small molecule agonists of the progesterone receptor (PR) signaling pathway (AID 1346784). Also: nearly all actives have a fitted effect of over 30% in size. The essentials: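 PR-UAS-bla HEK 293T cells carrying a UAS-driven beta-lactamase reporter were seeded in medium with 2% charcoal-stripped FBS, preincubated 6 hr at 37C, then exposed to compounds in DMSO for 16 hr; agonism was read by LiveBLAzer B/G FRET fluorescence.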

For assay [12] the target is unchanged. Nature of the assay: qHTS assay to identify small molecule antagonists of the progesterone receptor (PR) signaling pathway (AID 1346795; active = well fitted inhibition curve with a large enough effect in the signal ratio in the repeat runs, not every such curve was filed as active; the % refers to the signal ratio; also: potency is read from the fitted curve at half-maximal effect). The essentials:
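PR-UAS-bla HEK293T cells carrying a UAS-driven beta-lactamase reporter were plated in medium with 2% charcoal-stripped FBS and rested 6 hr at 37C. Compounds were added with 1 nM R5020 (final) for 16 hr, then FRET substrate loaded 2 hr at room temperature.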

Assay [13] is described as follows: qHTS assay to identify small molecule antagonists of the progesterone receptor (PR) signaling pathway - cell viability counter screen (AID 1346798; active = well fitted curve in the direction sought with a large enough effect in the repeat runs; an effect the other way counts as inactive or inconclusive; also: series mostly up to about 92 µM; nearly all actives have a fitted effect of over 50% in size). The essentials: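 PR-UAS-bla HEK293T cells in medium with 2% charcoal-stripped FBS were treated with compounds plus R5020 for 16 hr at 37C. Cell viability was then read by CellTiter-Glo luminescence after 30 min at room temperature in the same wells.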

A short description of assay [14]: qHTS assay to identify small molecule agonists of the progesterone receptor (PR) signaling pathway - cell viability counter screen (AID 1346799). Also: nearly all actives have a fitted effect of over 45% in size. Summed up:
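PR-UAS-bla HEK293T cells, 3,000 per well in medium with 2% charcoal-stripped FBS, were preincubated 6 hr at 37C, then exposed to compounds for 16 hr; viability was read as CellTiter-Glo luminescence after 30 min at room temperature.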

Assay [15] in a line: qHTS assay to identify small molecule antagonists of the TGF-beta/Smad signaling pathway - cell viability counter screen (AID 1346824; active = well fitted curve in the direction sought with a large enough effect in the repeat runs; an effect the other way counts as inactive or inconclusive; also: nearly all actives have a fitted effect of over 50% in size). Summed up: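 SBE-bla HEK 293T cells were plated overnight at 37 C, then given compounds in DMSO plus TGF-beta1 (added as 0.25 ng/mL solution) for 5 hr. After the bla read, CellTiter-Glo was added to the same wells and luminescence read after 30 min at room temperature.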

Assay [16] is described as follows: qHTS assay to identify small molecule agonists of the TGF-beta/Smad signaling pathway - cell viability counter screen (AID 1346829; active = well fitted curve in the direction sought with a large enough effect in the repeat runs; an effect the other way counts as inactive or inconclusive; also: top concentration of the series differs between compounds; nearly all actives have a fitted effect of over 45% in size). The essentials:
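HEK 293T SBE-bla line, 5 hr compound exposure at 37 C, multiplexed CellTiter-Glo viability read by luminescence.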

The nature of assay [17]: qHTS assay to identify small molecule agonists of the TGF-beta/Smad signaling pathway (AID 1346859; active = well fitted activation curve with a large enough effect in the signal ratio in the repeat runs, not every such curve was filed as active; the % refers to the signal ratio; also: series mostly up to about 77 µM). Summed up: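 HEK 293T cells stably carrying a beta-lactamase reporter driven by the Smad binding element were seeded overnight, exposed to DMSO-dissolved compounds for 5 hr at 37 C, 5% CO2, then loaded with FRET substrate for 2 hr at room temperature.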
The target of assay [18] is Estrogen receptor beta (Homo sapiens) (UniProt Q92731). The experiment in a line: qHTS assay to identify small molecule antagonists of the estrogen receptor beta (ER-beta) signaling pathway (AID 1259378; active = well fitted inhibition curve with a large enough effect in the signal ratio in the repeat runs, not every such curve was filed as active; the % refers to the signal ratio). The essentials:
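ER-beta-UAS-bla HEK293T (GripTite) cells in 2% charcoal-stripped FBS medium were preincubated 6 hr at 37C, dosed with compound, then stimulated with 1 nM E2 (final) for 16 hr; beta-lactamase reporter read by B/G FRET fluorescence after 2 hr substrate loading.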

In assay [19] the target is Thyrotropin-releasing hormone receptor (Homo sapiens) (UniProt P34981). Nature of the assay: qHTS assay to identify small molecule antagonists of the thyrotropin-releasing hormone receptor (TRHR) signaling pathway (AID 1346877; active = well fitted inhibition curve with a large enough effect in the repeat runs, not every such curve was filed as active; also: series mostly up to about 51 µM). The essentials:
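Human TRHR in HEK293 cells; inhibition of the intracellular calcium rise triggered by 1 nM TRH was followed by fluorescence over 3 min. Compounds were run at 15 concentrations, three replicates each.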

Assay [20] concerns the target Androgen receptor (Homo sapiens) (UniProt P10275). Nature of the assay: qHTS assay to identify small molecule agonists of the androgen receptor (AR) signaling pathway in the presence of an antagonist (AID 1259381). Also: nearly all actives have a fitted effect of over 15% in size. Summed up: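 AR antagonist background: nilutamide 3.0uM final. Cell line: MDA-kb2, MMTV-driven luciferase, responsive to both AR and GR. Exposure 16hr, 37C, no CO2; ONE-Glo luminescence.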

Results filed as inconclusive are left out. Active and inactive are the calls of the source. Unless noted, calls follow the shape of the full dose curve.

Chain of Estrogen receptor (Homo sapiens) (P03372 whole entry, looked up): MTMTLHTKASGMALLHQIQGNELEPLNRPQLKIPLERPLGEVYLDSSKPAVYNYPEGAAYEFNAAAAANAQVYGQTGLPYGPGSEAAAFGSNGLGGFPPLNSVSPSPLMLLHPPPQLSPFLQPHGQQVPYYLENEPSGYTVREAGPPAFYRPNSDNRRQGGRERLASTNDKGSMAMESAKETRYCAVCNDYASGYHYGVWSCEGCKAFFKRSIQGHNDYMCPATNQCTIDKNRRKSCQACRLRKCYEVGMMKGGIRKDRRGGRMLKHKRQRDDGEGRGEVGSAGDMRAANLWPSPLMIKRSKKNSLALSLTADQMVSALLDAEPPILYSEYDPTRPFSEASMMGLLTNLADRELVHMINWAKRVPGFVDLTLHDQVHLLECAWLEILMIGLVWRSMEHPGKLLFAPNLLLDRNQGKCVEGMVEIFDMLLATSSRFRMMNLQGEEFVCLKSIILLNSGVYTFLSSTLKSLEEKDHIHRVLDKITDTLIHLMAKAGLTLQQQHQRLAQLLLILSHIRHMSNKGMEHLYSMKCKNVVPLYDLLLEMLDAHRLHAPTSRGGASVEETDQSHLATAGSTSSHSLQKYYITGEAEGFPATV
Chain of Estrogen receptor beta (Homo sapiens) (Q92731 whole entry, looked up): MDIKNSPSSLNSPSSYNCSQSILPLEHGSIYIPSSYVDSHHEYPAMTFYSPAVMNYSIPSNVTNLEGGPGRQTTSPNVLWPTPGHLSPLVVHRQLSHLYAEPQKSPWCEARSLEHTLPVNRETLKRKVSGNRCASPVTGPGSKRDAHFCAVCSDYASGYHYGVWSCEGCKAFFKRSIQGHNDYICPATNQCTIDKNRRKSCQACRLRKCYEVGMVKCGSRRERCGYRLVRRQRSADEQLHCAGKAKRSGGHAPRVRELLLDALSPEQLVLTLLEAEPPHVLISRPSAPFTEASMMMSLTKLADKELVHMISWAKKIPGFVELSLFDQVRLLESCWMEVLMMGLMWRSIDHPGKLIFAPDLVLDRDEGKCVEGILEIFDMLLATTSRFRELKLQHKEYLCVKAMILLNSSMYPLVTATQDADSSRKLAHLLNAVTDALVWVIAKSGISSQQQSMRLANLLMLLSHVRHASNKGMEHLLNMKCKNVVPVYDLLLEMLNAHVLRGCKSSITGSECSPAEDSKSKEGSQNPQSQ
Chain of Progesterone receptor (Homo sapiens) (P06401 whole entry, looked up): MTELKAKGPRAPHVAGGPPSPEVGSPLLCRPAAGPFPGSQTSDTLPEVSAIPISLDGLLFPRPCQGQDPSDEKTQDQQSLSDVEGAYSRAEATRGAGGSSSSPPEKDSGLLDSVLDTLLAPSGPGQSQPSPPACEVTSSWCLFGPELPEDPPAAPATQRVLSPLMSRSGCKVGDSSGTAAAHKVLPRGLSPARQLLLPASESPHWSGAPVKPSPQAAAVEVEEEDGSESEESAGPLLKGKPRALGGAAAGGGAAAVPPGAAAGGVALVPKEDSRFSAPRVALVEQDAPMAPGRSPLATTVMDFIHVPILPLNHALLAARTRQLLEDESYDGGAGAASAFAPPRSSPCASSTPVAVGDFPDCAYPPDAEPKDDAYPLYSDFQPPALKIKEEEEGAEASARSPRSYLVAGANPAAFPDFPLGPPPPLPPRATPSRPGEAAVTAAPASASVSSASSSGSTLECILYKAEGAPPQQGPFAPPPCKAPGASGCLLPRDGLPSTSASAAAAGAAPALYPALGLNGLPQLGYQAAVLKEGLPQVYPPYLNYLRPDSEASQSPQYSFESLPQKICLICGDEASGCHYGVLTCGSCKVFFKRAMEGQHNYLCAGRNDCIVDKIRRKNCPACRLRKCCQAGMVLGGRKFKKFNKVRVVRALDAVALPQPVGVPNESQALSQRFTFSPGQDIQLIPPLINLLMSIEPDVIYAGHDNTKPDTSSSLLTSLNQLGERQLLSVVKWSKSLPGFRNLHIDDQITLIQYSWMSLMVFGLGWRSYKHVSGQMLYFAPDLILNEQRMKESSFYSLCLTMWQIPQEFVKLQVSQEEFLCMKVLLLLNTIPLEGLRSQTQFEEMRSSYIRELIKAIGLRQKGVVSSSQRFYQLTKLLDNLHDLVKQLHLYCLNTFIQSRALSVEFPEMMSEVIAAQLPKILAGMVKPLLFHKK
Chain of Thyrotropin-releasing hormone receptor (Homo sapiens) (P34981 whole entry, looked up): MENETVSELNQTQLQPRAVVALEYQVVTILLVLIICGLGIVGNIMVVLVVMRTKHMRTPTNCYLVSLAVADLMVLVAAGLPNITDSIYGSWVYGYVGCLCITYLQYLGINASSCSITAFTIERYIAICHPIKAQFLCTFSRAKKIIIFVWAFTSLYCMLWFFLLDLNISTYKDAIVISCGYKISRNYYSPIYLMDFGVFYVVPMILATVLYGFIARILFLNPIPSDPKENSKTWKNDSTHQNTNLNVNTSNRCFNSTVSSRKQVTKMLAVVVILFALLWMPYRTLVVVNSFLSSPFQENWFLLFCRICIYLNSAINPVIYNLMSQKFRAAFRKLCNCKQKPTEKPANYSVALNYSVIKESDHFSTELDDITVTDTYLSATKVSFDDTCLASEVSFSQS
Chain of Thyrotropin receptor (Homo sapiens) (P16473 whole entry, looked up): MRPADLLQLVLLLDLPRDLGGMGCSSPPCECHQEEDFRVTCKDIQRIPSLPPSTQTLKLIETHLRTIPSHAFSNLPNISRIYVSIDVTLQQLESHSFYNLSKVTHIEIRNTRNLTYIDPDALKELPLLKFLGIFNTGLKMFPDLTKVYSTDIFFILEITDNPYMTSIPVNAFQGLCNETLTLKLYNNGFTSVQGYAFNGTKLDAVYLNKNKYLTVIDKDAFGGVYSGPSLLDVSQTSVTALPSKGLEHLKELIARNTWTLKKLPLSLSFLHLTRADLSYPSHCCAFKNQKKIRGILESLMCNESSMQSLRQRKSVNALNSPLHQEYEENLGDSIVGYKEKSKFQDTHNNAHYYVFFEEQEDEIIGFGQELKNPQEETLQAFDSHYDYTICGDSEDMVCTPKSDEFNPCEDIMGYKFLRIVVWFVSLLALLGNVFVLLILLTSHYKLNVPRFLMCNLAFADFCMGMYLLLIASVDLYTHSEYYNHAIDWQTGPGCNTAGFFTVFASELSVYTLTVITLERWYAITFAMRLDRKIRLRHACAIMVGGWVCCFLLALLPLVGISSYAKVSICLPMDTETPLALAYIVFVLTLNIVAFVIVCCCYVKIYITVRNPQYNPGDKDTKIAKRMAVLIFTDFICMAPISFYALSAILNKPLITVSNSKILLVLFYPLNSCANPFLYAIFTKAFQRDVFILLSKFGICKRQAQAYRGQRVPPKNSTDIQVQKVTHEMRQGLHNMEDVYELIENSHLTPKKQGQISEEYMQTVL
Chain of Androgen receptor (Homo sapiens) (P10275 whole entry, looked up): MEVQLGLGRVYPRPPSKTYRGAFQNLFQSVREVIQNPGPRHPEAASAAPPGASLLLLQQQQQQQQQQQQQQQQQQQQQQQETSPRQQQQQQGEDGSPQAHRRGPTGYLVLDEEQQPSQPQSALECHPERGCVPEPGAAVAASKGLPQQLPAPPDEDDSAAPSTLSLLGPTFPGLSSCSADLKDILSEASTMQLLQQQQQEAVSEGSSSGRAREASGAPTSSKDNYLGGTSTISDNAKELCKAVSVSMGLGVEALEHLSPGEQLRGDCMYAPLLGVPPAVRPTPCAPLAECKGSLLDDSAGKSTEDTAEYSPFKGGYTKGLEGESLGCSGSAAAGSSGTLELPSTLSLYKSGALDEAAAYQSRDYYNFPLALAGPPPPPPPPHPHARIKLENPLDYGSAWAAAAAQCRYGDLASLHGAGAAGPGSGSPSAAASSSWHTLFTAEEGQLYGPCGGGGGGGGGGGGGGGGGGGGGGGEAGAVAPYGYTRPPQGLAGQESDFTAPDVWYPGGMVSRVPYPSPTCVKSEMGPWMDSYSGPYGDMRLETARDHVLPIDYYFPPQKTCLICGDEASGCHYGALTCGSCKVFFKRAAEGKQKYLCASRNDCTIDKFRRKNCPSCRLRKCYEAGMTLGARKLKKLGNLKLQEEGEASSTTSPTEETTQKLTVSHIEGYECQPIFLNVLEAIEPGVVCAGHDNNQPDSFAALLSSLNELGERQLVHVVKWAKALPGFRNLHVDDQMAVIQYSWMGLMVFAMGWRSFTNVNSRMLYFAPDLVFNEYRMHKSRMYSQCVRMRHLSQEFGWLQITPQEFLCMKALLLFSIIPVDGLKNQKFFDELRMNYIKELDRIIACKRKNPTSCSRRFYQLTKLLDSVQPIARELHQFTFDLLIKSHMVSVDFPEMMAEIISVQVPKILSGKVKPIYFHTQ

Consider `CCn1ccc(NS(=O)(=O)c2ccc(N)cc2)nc1=O`, for which the compound was called inactive in assay [1], in assay [6], in assay [7], in assay [8], in [9] and in assay [15]. For the same compound, the compound was called inactive in assay [16] and in assay [17]. The Potency entry in [2], in [3], in assay [4], in assay [5], in assay [10] and in assay [11] was “inactive” each time. In addition, the Potency result in assay [12], in [13] and in assay [14] was “inactive” throughout.
With `CC(COC(C)(C)C)OCCCO` (configuration not stated), the result in assay [1], in assay [18], in assay [6], in assay [8], in [9] and in assay [15] was inactive. The outcome in [16], in assay [17] and in [19] was inactive. Besides, the Potency result in [2], in assay [3], in assay [4], in assay [5], in [10] and in assay [12] was “inactive” in each case. For the same compound, the Potency entry in [13] was “inactive”.
As to `CCCCNC1CC(C)(C)NC(C)(C)C1`, the result in [1], in assay [18], in [6], in assay [7], in assay [8] and in assay [15] was inactive. In addition, the compound was classed as inactive in assay [16], in assay [17] and in assay [19]. The Potency entry in [2], in [3], in [5], in [11], in [12] and in assay [13] was “inactive” each time. Besides, the Potency entry in assay [14] is “inactive”.
For the compound `CCOc1cc([N+](=O)[O-])c(OCC)cc1N1CCOCC1`, the call in assay [1], in assay [6], in assay [7], in assay [8], in assay [9] and in assay [15] was inactive. The outcome in [16] and in [19] was inactive. Also, the Potency entry in [2], in [3], in assay [5], in assay [11], in assay [13] and in [14] was “inactive” each time. Further, the Potency in assay [12] is 27.3 µM (active).
For the compound `CC[C@H](C)C(=O)O[C@H]1C[C@H](O)C=C2C=C[C@H](C)[C@H](CC[C@@H](O)C[C@@H](O)CC(=O)O)[C@H]21`, the call in [1], in [6], in assay [7], in assay [15], in assay [16] and in [17] was inactive. Besides, the Potency entry in [2], in assay [3], in assay [5], in assay [10], in [11] and in assay [12] was “inactive” in each case. Further, the Potency entry in assay [13] and in assay [14] was “inactive” in each case.
Take `CCN(CC)CC(=O)Nc1c(C)cccc1C`: the call in assay [1], in assay [18], in assay [6], in assay [8], in assay [15] and in assay [16] was inactive. Also, the call in [19] was inactive. Further, the Potency result in assay [2], in assay [3], in assay [5], in assay [20], in [10] and in [11] was “inactive” each time. The Potency result in assay [12], in [13] and in assay [14] was “inactive” each time.
For the compound `NS(=O)(=O)c1cc2c(cc1Cl)CN(C1CCCCC1)C2=O`, the result in assay [1], in assay [18], in assay [6], in [8], in assay [9] and in assay [15] was inactive. Further, the result in assay [16], in [17] and in [19] was inactive. In addition, the Potency entry in [2], in [3], in assay [5], in assay [20], in assay [10] and in [11] was “inactive” in each case. Besides, the Potency entry in assay [12], in assay [13] and in assay [14] was “inactive” throughout.
